“And” between values parts separate entries of the source, which are not always exact repeats. Equal entries are not always repeated. Inconclusive results are not listed. A number with no mark means an inactive call. The source made the active and inactive calls. The call rests on the fitted dose curve; in most records, active means well fitted cell-killing curve with a large enough effect; inconclusive means small, poorly fitted or top-dose-only effect, or effect the other way; inactive means no such curve, though single readings can be large or run the other way.

From PubChem BioAssay (NCATS) come the findings set out here.
Potency means the concentration at half of the fitted maximal effect.

A short description of the assay: Viability qHTS for spleen associated tyrosine kinase inhibitor (SYKi) drug resistant MV4-11 cells (AID 1963824). Further: nearly all actives have a fitted effect of over 35% in size. The conditions noted are these: SYKi-resistant MV4-11 viability, CellTiter-Glo, 72 h; series mostly up to 45 µM. The text has this:
Department of Medicine, Hematology/Oncology
University Hospital Frankfurt, Germany.
Trials have shown promising clinical activity of the selective SYK inhibitor entospletinib in patients with high expressing HOXA9/MEIS1 acute leukemias. As the development of resistance mechanisms is a common problem in the use of targeted drugs, we performed a chemical library screen to identify drug sensitivities in SYK inhibitor resistant AML cells. […] Glucocorticoids are potent immunosuppressants which work in part by inhibiting the transcription of cytokine genes.
Described herein is a viability screen to look for activity in the SYK inhibitor drug resistant cell line against four NCATS compound libraries (MIPE 5.0, NPC, NPACT, and Kinase) totaling 11372 compounds. Active hits were reacquired for confirmation and further secondary assay testing.
SEQUENCE No. (e.g., 1, 2, 3, etc.); […] (e.g., Cells, Incubation, Reagent, etc.); VALUE; DESCRIPTION.
1; Media; 2uL; white, solid-bottom Corning assay plate.
2; Compounds; 23nL; Echo acoustic dispenser.
3; Cell; 5uL; 500 cells per well.
4: Incubation; 72hr; 37 C, 5% CO2, 95% humidity.
5; Reagent; 3uL; CellTiter-Glo reagent (Promega).
6; Incubation; 10min; room temperature.
7; Detection; Luminescence; ViewLux plate reader (PerkinElmer).
NOTES (numbers refer to Sequence numbers above
1. Quantitative high-throughput screening (qHTS) of small molecule compounds was conducted on drug resistant SYKi MV4-11 cell line.
2. Twenty-three nanoliter of small molecule compounds were added to each assay plates using the Echo acoustic dispenser (Beckman Coulter).
3. Cells were seeded into the assay plates at a final density of 500 cells in 5uL of media per well using the Multidrop Combi dispenser.
4. Plates were covered with stainless steel gasketed lids and incubated for 72 hours at standard cell culture conditions.
5. Viability was assessed by adding 3uL of CellTiter-Glo detection reagent (Promega).
6. Plates were covered with gasket lids and incubated for 10 minutes at room temperature.
7. Luminescence was measured on a ViewLux plate reader (PerkinElmer).
For `CC1COc2c(N3CCN(C)CC3)c(F)cc3c(=O)c(C(=O)O)cn1c23` (stereo not given), the Potency is 8.41 µM (active).
For `CC(C)(C)C1CCC(CC2=C(O)c3ccccc3C(=O)C2=O)CC1` (stereo not given), the Potency result is “inactive”.
On the same count and under the same terms, for `O=C(O)CCC(=O)O` the value was “inactive”; for `CC(C)c1cccc(C(C)C)c1NC(=O)Nc1ccc(Sc2ccc([N+](=O)[O-])cc2)cc1`, 5.17 µM (active).
Consider `CC(C)C1=CCC(C)(O)C(OC2OC(CO)C(O)C(O)C2O)C1` (stereo not given), for which the Potency result is “inactive”.
Regarding `COc1cc2c(cc1OC)[C@@H]1C(=O)c3ccc4c(c3O[C@@H]1CO2)C=CC(C)(C)O4`, the Potency was 146 nM (active) and 166 nM (active).
Take `CC(=O)Oc1ccccc1C(=O)Nc1ncc([N+](=O)[O-])s1`: the Potency was 11.9 µM (active) and 20.9 µM (active).
On the same count and under the same terms, to `Cc1ccc(NS(=O)(=O)c2cc3c(cc2N[C@@H](C)CO)NC(=O)CC3)cc1C` belongs 20.6 µM (active); to `C[C@@H]1CC(=O)Nc2cccc(-c3ccc4c(c3)c(-c3cnn(C)c3)nn4C)c2N1`, 1.32 µM (active); to `CC[C@]12C=CCN3CC[C@@]4(c5cc([C@@]6(C(=O)OC)CC7C[C@@H](C(C)(F)F)CN(Cc8c6[nH]c6ccccc86)C7)c(OC)cc5N(C)[C@H]4[C@@](O)(C(=O)OC)[C@@H]1OC(C)=O)[C@@H]32` (stereo not given in full), 0.105 µM (active).
In the case of `C=CC(=O)Nc1cc(Nc2ncc(Cl)c(-c3c[nH]c4ccccc34)n2)c(OC)cc1N(C)CCN(C)C`, the Potency is 0.0146 µM (active).
On to `Cc1ccc(-n2nc(C(C)(C)C)cc2NC(=O)Nc2ccc(OCCN3CCOCC3)c3ccccc23)cc1`, for which the Potency is 2.59 µM (active).
As to `COC(=O)/C=C\C(=O)OC`, the Potency result was “inactive”.
On to `COc1cccc(CN(C(=O)CC(C)(C)C)[C@H]2C[C@H](C(=O)N3CCNCC3)N(Cc3ccc4c(c3)OCO4)C2)c1`, for which the Potency was 16.4 µM (active).
For `Oc1ccc(C2=Cc3ccc(O)cc3OC2)cc1`, the Potency was 0.366 µM (active).
As for `O=C(CCN1CCN(C(=O)OCc2cc(Cl)cc(Cl)c2)CC1)c1ccc2[nH]c(=O)oc2c1`, the Potency is 16.6 µM (active).
Turning to `COc1ccc(O)cc1`, the Potency entry was “inactive”.
In the case of `CC(=O)OC[C@@]12C(=O)C[C@@H](C)[C@]3(C[C@@H](c4ccoc4)O[C@H]3OC(C)=O)[C@H]1CCC[C@]21CO1`, the Potency result is “inactive”.
Still for that read-out and setting: for `Nc1ncnc(Nc2ccc(OCc3ccccc3)c(Cl)c2)c1/C=N/OCCN1CCOCC1` the value was 7.42 µM (active).
Same read-out and setting: for `CC(=O)N1c2ccc(-c3ccc(C(=O)O)cc3)cc2[C@H](Nc2ccc(Cl)cc2)C[C@@H]1C` the value was 0.059 µM (active); for `CN1CCC(Nc2ncc3ncnc(Nc4ccc(F)c(Cl)c4)c3n2)CC1`, 18.8 µM (active) and 11.6 µM (active); for `COc1cc([C@@H]2c3cc4c(cc3[C@@H](O[C@@H]3O[C@@H]5CO[C@@H](c6cccs6)O[C@H]5[C@H](O)[C@H]3O)[C@H]3COC(=O)[C@H]23)OCO4)cc(OC)c1O`, 0.0742 µM (active).
On the same count and under the same terms, to `CC1(C)[C@H](C(=O)O)N2C(=O)C[C@H]2S1(=O)=O` belongs “inactive”; to `CCCCNc1ncc2c(-c3ccc(F)cc3)nn(CC3CCC(N)CC3)c2n1` (stereo not given), 0.0112 µM (active).
As to `CC[C@H]1CN2CCc3cc(OC)c(OC)cc3[C@@H]2C[C@@H]1C[C@H]1NCCc2cc(OC)c(OC)cc21`, the Potency was 133 nM (active) and 93.4 nM (active).
As to `CC[C@@H]([C@H](C)O)n1ncn(-c2ccc(N3CCN(c4ccc(OC[C@@H]5CO[C@@](Cn6cncn6)(c6ccc(F)cc6F)C5)cc4)CC3)cc2)c1=O`, the Potency is 6.68 µM (active).
Still for that read-out and setting: for `CC(=O)N/N=C/c1ccc([N+](=O)[O-])o1` the value was 23.7 µM (active).
In the case of `C[C@@H]1O[C@@H](O[C@H]2[C@H](O[C@H]3[C@H](O[C@H]4CC[C@@]5(C=O)C(CC[C@]6(C)C5CC=C5C7CC(C)(C)C[C@@H](O)[C@]7(C)CC[C@]56C)C4(C)C)O[C@H](C(=O)O)[C@@H](O)[C@@H]3O)OC[C@@H](O)[C@@H]2O)[C@H](O)[C@H](O)[C@H]1O` (stereo not given in full), the viability, % of control was 103% [at 9.25 µM].
Turning to `C[C@@H]1CCC2C(C)(C)[C@H](O)CC[C@]2(C)[C@@]12Cc1c(O)cc3c(c1O2)CN([C@@H](CCC(=O)O)C(=O)O)C3=O` (stereo not given in full), the Potency entry was “inactive”.
`Cc1ccccc1C(=O)Nc1ccc(C(=O)N2CCC[C@@H](O)c3cc(Cl)ccc32)c(C)c1`: the Potency was 20.6 µM (active).
`CCOC(=O)C1=C(C)NC2=C(C(=O)CC(C)(C)C2)C1c1ccc(-c2ccccc2)cc1` (stereo not given): the Potency is 18.4 µM (active) and 18.6 µM (active).
Consider `CCCCNc1ncc2c(-c3ccc(CN4CCN(C)CC4)cc3)cn(C3CCC(O)CC3)c2n1` (stereo not given), for which the Potency was 11.6 nM (active) and 20.9 nM (active).
Take `C=C1C(=O)OC2CC(C)C(CCC(C)=O)=CCC12` (stereo not given): the Potency was 5.17 µM (active).
`OC[C@H]1O[C@@H](O[C@@H]2OC=C[C@H]3[C@H](O)[C@@H]4O[C@]4(CO)[C@@H]23)[C@H](O)[C@@H](O)[C@@H]1O`: the Potency result is “inactive”.
As for `CN[C@H](CC(C)C)C(=O)N[C@H]1C(=O)N[C@@H](CC(N)=O)C(=O)N[C@H]2C(=O)N[C@H]3C(=O)N[C@H](C(=O)N[C@H](C(=O)O)c4cc(O)cc(O)c4-c4cc3ccc4O)[C@H](O[C@H]3C[C@](C)(N)[C@@H](O)[C@H](C)O3)c3ccc(c(Cl)c3)Oc3cc2cc(c3O[C@@H]2O[C@H](CO)[C@@H](O)[C@H](O)[C@H]2O[C@H]2C[C@](C)(NCc3ccc(-c4ccc(Cl)cc4)cc3)[C@@H](O)[C@H](C)O2)Oc2ccc(cc2Cl)[C@H]1O`, the Potency entry was “inactive”.
Take `CC(=O)OC[C@@]12[C@H](O)C[C@@H](C)[C@]3(C[C@@H](c4ccoc4)OC3=O)[C@H]1C[C@H](O)C[C@]21CO1`: the Potency result was “inactive”.
As to `O=S(=O)(NCCNC/C=C/c1ccc(Br)cc1)c1cccc2cnccc12`, the Potency was 9.2 µM (active) and 11.8 µM (active).
Consider `C[C@@H]1CC[C@]2(C(=O)O[C@@H]3O[C@H](CO)[C@@H](O)[C@H](O)[C@H]3O)CC[C@]3(C)C(=CCC4[C@@]5(C)C[C@@H](O)[C@H](O)[C@](C)(C(=O)O)C5CC[C@]43C)[C@@H]2[C@]1(C)O` (stereo not given in full), for which the Potency entry is “inactive”.
Take `CC(C)c1noc(N2CCC(COc3ccc(-c4ccc(S(C)(=O)=O)cc4)nc3)CC2)n1`: the Potency was 5.25 µM (active).
In the case of `Cn1cnc2c1c(=O)[nH]c(=O)n2C`, the Potency entry was “inactive”.
